Laboratory results taken from PubChem BioAssay (NCATS).
Inconclusive results are not listed. The source made the active and inactive calls. Calls come from the whole dose curve; as a rule, active = well fitted cell-killing curve with a large enough effect; inconclusive = small, poorly fitted or top-dose-only effect, or effect the other way; inactive = flat fitted curve, though single readings scatter.

Experiments:
Test in all cases: Primary qHTS to identify gynecologic anti-cancer compounds using libraries of approved drugs and bioactive compounds (AID 1345084); note: nearly all actives have a fitted effect of over 55% in size
Hek293T = details: Gynecologic cancer cell panel viability, ATPlite luminescence, 48 h, control line for the selectivity index; series mostly up to 57.5 µM
Summary of the method: (§1)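 ATP-based viability (ATPlite), 1,000 cells/well, 16 h pre-incubation, 48 h compound at 37 C, 5% CO2, 15 min RT before read.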

JEG-3 = details: Gynecologic cancer cell panel viability, ATPlite luminescence, 48 h; series mostly up to 57.5 µM
Summary of the method: as §1

OV90 = details: Gynecologic cancer cell panel viability, ATPlite luminescence, 48 h; series mostly up to 57.5 µM
Summary of the method: as §1

PA-1 = details: Gynecologic cancer cell panel viability, ATPlite luminescence, 48 h; series mostly up to 57.5 µM
Summary of the method: as §1

SKOV3 = details: Gynecologic cancer cell panel viability, ATPlite luminescence, 48 h; series mostly up to 57.5 µM
Summary of the method: as §1

Tov-21-G = details: Gynecologic cancer cell panel viability, ATPlite luminescence, 48 h; series mostly up to 57.5 µM
Summary of the method: as §1

Tov112D = details: Gynecologic cancer cell panel viability, ATPlite luminescence, 48 h; series mostly up to 57.5 µM
Summary of the method: as §1
% is set by controls: 0 for no effect and ±100 for the full control effect.

CC(CCC1(O)OC2CC3C4CCC5CC(O[C@@H]6O[C@H](CO)[C@@H](O)[C@H](O)[C@H]6O[C@@H]6OC[C@@H](O)[C@H](O)[C@H]6O)C(O)CC5(C)C4CCC3(C)C2C1C)CO[C@@H]1O[C@H](CO)[C@@H](O)[C@H](O)[C@H]1O (stereo partly specified)
inactive: activity change, negative = cytotoxicity (Hek293T) -3.21% [at 11.6 µM] | activity change, negative = cytotoxicity (JEG-3) 4.38% [at 11.6 µM] | activity change, negative = cytotoxicity (OV90) -1.54% [at 11.6 µM] | activity change, negative = cytotoxicity (PA-1) 17.2% [at 11.6 µM] | activity change, negative = cytotoxicity (SKOV3) 0% [at 11.6 µM] | activity change, negative = cytotoxicity (Tov-21-G) 0.148% [at 11.6 µM] | activity change, negative = cytotoxicity (Tov112D) 1.16% [at 11.6 µM]

CC1=CC[C@]2(C(=O)O[C@@H]3O[C@H](CO[C@@H]4O[C@H](CO)[C@@H](O[C@@H]5O[C@@H](C)[C@H](O)[C@@H](O)[C@H]5O)[C@H](O)[C@H]4O)[C@@H](O)[C@H](O)[C@H]3O)CC[C@]3(C)C(CCC4[C@@]5(C)C[C@@H](O)[C@H](O)[C@@](C)(CO)C5CC[C@]43C)C2C1C (stereo partly specified)
inactive: activity change, negative = cytotoxicity (Hek293T) -4.38% [at 11.6 µM] | activity change, negative = cytotoxicity (JEG-3) -1.63% [at 11.6 µM] | activity change, negative = cytotoxicity (OV90) 6.64% [at 11.6 µM] | activity change, negative = cytotoxicity (PA-1) 10.1% [at 11.6 µM] | activity change, negative = cytotoxicity (SKOV3) -2.91% [at 11.6 µM] | activity change, negative = cytotoxicity (Tov-21-G) 4.72% [at 11.6 µM] | activity change, negative = cytotoxicity (Tov112D) -1.58% [at 11.6 µM]

CC(=O)O[C@H]1CC[C@@]2(CI)C(=CC[C@@H]3[C@@H]2CC[C@]2(C)[C@@H]([C@H](C)CCCC(C)C)CC[C@@H]32)C1
inactive: activity change, negative = cytotoxicity (Hek293T) 4.14% [at 11.6 µM] | activity change, negative = cytotoxicity (JEG-3) -2.55% [at 11.6 µM] | activity change, negative = cytotoxicity (OV90) -2.38% [at 11.6 µM] | activity change, negative = cytotoxicity (PA-1) 22.4% [at 11.6 µM] | activity change, negative = cytotoxicity (SKOV3) 5.27% [at 11.6 µM] | activity change, negative = cytotoxicity (Tov-21-G) 10.3% [at 11.6 µM] | activity change, negative = cytotoxicity (Tov112D) 11.8% [at 11.6 µM]

C=C1CC23CCC4[C@@](C)(CCC[C@@]4(C)C(=O)O)C2CCC1C3 (stereo partly specified)
inactive: Potency (Hek293T) | Potency (JEG-3) | Potency (OV90) | Potency (PA-1) | Potency (SKOV3) | Potency (Tov-21-G) | Potency (Tov112D)

C/C=C(\C)C(=O)O[C@H]1[C@@H](O[C@]2(COC(=O)CC(C)C)O[C@H](COC(=O)C(C)C)[C@@H](OC(C)=O)[C@@H]2O)O[C@H](COC(C)=O)[C@@H](O)[C@@H]1O
inactive: Potency (Hek293T) | Potency (JEG-3) | Potency (OV90) | Potency (PA-1) | Potency (SKOV3) | Potency (Tov-21-G) | Potency (Tov112D)

C=CC(C)(O)CC/C=C(\C)C(=O)OC1CC2(C(=O)O)CCC3(C)C(=CCC4C5(C)CCC(OC6OC(COC7OCC(O)C(O)C7O)C(O)C(OC7OCC(O)C(O)C7O)C6OC6OC(CO)C(O)C(O)C6OC6OCC(O)C(O)C6O)C(C)(C)C5CCC43C)C2CC1(C)C (stereo unspecified)
inactive: activity change, negative = cytotoxicity (Hek293T) -1.17% [at 6.55 µM] | activity change, negative = cytotoxicity (JEG-3) -1.3% [at 6.55 µM] | activity change, negative = cytotoxicity (OV90) 0.467% [at 6.55 µM] | activity change, negative = cytotoxicity (PA-1) 9.33% [at 6.55 µM] | activity change, negative = cytotoxicity (SKOV3) -0.175% [at 6.55 µM] | activity change, negative = cytotoxicity (Tov-21-G) 1.97% [at 6.55 µM] | activity change, negative = cytotoxicity (Tov112D) 4.31% [at 6.55 µM]

CC[C@H](/C=C/[C@@H](C)[C@H]1CC[C@H]2[C@@H]3CC=C4C[C@@H](O)CC[C@]4(C)[C@H]3CC[C@]12C)C(C)C
inactive: activity change, negative = cytotoxicity (Hek293T) 4.66% [at 6.55 µM] | activity change, negative = cytotoxicity (JEG-3) 3.22% [at 6.55 µM] | activity change, negative = cytotoxicity (OV90) 2.68% [at 6.55 µM] | activity change, negative = cytotoxicity (PA-1) 2.16% [at 6.55 µM] | activity change, negative = cytotoxicity (SKOV3) 8.88% [at 6.55 µM] | activity change, negative = cytotoxicity (Tov-21-G) 16.8% [at 6.55 µM] | activity change, negative = cytotoxicity (Tov112D) -1.77% [at 6.55 µM]

CC(=O)N1CCN(NC(=O)c2ccc(F)cc2)CC1
inactive: Potency (Hek293T) | Potency (JEG-3) | Potency (OV90) | Potency (PA-1) | Potency (SKOV3) | Potency (Tov-21-G) | Potency (Tov112D)

Cc1ccc2c(c1)C=Cc1cc(C)ccc1C2c1cn(Cc2ccc(C(=O)Nc3nn[nH]n3)o2)c(=O)[nH]c1=S
inactive: Potency (Hek293T) | Potency (JEG-3) | Potency (OV90) | Potency (PA-1) | Potency (SKOV3) | Potency (Tov-21-G) | Potency (Tov112D)

CO[C@@H]1CC[C@H](OC[C@]2(COC(=O)c3ccc(C)[nH]3)[C@H](OC(C)=O)CC[C@@]3(C)[C@@H]4CC=C(C)[C@@H](C5=C(O)C(=O)OC5O)[C@]4(C)CC[C@@H]32)O[C@H]1C (stereo partly specified)
inactive: Potency (Hek293T) | Potency (JEG-3) | Potency (OV90) | Potency (PA-1) | Potency (SKOV3) | Potency (Tov-21-G) | Potency (Tov112D)

CC(C)[C@@H](C)/C=C/[C@@H](C)[C@H]1CC[C@H]2C3=CC=C4C[C@@H](O)CC[C@]4(C)[C@H]3CC[C@]12C
inactive: Potency (Hek293T) | Potency (JEG-3) | Potency (OV90) | Potency (PA-1) | Potency (SKOV3) | Potency (Tov-21-G) | Potency (Tov112D)

COc1ccc(C2=CC(=O)OC2Cc2ccc(O)cc2)c(O)c1 (stereo unspecified)
inactive: Potency (Hek293T) | Potency (JEG-3) | Potency (OV90) | Potency (PA-1) | Potency (SKOV3) | Potency (Tov-21-G) | Potency (Tov112D)

CC(C)C(C#N)O[C@@H]1O[C@H](CO[C@@H]2OC[C@](O)(CO)[C@H]2O)[C@@H](O)[C@H](O)[C@H]1O (stereo partly specified)
inactive: Potency (Hek293T) | Potency (JEG-3) | Potency (OV90) | Potency (PA-1) | Potency (SKOV3) | Potency (Tov-21-G) | Potency (Tov112D)

C=CC1(C)C=C2C(O)CC3C(C)(C(=O)O)CCCC3(C)C2CC1 (stereo unspecified)
inactive: Potency (Hek293T) | Potency (JEG-3) | Potency (OV90) | Potency (PA-1) | Potency (SKOV3) | Potency (Tov-21-G) | Potency (Tov112D)

CN(C)c1cccc(-c2c3c(=O)n(-c4ccccc4Cl)[nH]c3cc(=O)n2C)c1
inactive: Potency (Hek293T) | Potency (JEG-3) | Potency (OV90) | Potency (PA-1) | Potency (SKOV3) | Potency (Tov-21-G) | Potency (Tov112D)

CCC(CC)n1ccc2c(C(=O)NCc3c(C)cc(C)[nH]c3=O)cc(C#N)cc21
inactive: Potency (Hek293T) | Potency (JEG-3) | Potency (OV90) | Potency (PA-1) | Potency (SKOV3) | Potency (Tov-21-G) | Potency (Tov112D)

C[C@@H]1C[C@H](O)/C=C/[C@H](O)[C@@H](O)CC(=O)O1
inactive: Potency (Hek293T) | Potency (JEG-3) | Potency (OV90) | Potency (PA-1) | Potency (SKOV3) | Potency (Tov-21-G) | Potency (Tov112D)

CC(C)NC[C@H](O)COc1ccc(CCOCC2CC2)cc1
inactive: Potency (Hek293T) | Potency (JEG-3) | Potency (OV90) | Potency (PA-1) | Potency (SKOV3) | Potency (Tov-21-G) | Potency (Tov112D)
